Inconclusive results are not listed. Calls of active or inactive are those of the source. Calls come from the whole dose curve; as a rule, active = well fitted cell-killing curve with a large enough effect; inconclusive = small, poorly fitted or top-dose-only effect; inactive = flat fitted curve, though single readings scatter.
Assay: Cell Viability - LYMP2-011 (AID 969); note: nearly all actives have a fitted effect of over 60% in size
Conditions: LYMP2-011 lymphoblastoid cells viability; series mostly up to 92.2 µM
From the text: NIH Chemical Genomics Center [NCGC]
NIH Molecular Libraries Screening Centers Network [MLSCN]
National Institutes of Environmental Health Sciences [NIEHS]
National Toxicology Program [NTP]
We have developed a 1536-well cell-based assay for quantitative high throughput screening (qHTS) against a number of cell lines to determine in vitro cytotoxicity of small molecules. This particular assay uses a human lymphoblastoid cell line (LYMP2-011) purchased from Coriell Institute for Medical Research.
NCGC Assay Protocol Summary:
The CellTiter-Glo luminescent cell viability assay (Promega) is a homogeneous method to measure the number of viable cells in culture. The end point readout of this assay is based on quantitation of intracellular ATP, an indicator of metabolic activity, using the luciferase reaction. Luciferase catalyzes the oxidation of beetle Luciferin to oxyluciferin and light in the presence of ATP. The luminescent signal is proportional to amount of ATP present.
Using the CellTiter-Glo luminescent cell viability assay, the amount of cellular ATP was measured in the lymphoblastoid cell line with complete culture medium following compound treatment for 24 hours. The assay was performed in opaque white Kalypsys 1536-well plates. In the screen, tetraoctylammonium bromide was used as positive control. Library compounds were measured for their ability to cause acute toxicity in the cell line, as reflected by a decrease in intracellular ATP levels, in a concentration-dependent manner. […] AC50 values were determined from concentration-response data modeled with the standard Hill equation.
qHTS protocol for CellTiter Glo lymphoblastoid cellular assay
[Step] [Parameter] [Value] [Description]
1. Reagent; 5 uL; 2500 lymphoblastoid cells/well
2. Time; 5 hr; 37 C incubation
4. Controls; 23 nL; Tetraoctylammonium bromide 6.4pM to 92 uM
5. Time; 24 hr; 37 C incubation
6. Reagent; 5 uL; CellTiter Glo reagent
7. Time; 30 min; Room Temperature
8. Detection; Luminescence; Viewlux plate reader
Keywords: cell viability, cytotoxicity, lymphoblastoid cell line, luminescence, NTPHTS, NTPHTS_NCGC, NIEHS, DSSTox, MLSMR, MLSCN, NIH Roadmap, qHTS, NCGC

Compound	outcome
Cn1c(=O)c2c(ncn2C)n(C)c1=O	inactive
NCCS(=O)(=O)O	inactive
Clc1ccc(C(c2ccccc2Cl)C(Cl)Cl)cc1 (stereo not drawn)	inactive
CC(C)NCC(O)c1ccc(O)c(O)c1 (stereo not drawn)	inactive
N[C@@H](Cc1c[nH]c2ccc(O)cc12)C(=O)O	inactive
CCC1(c2ccccc2)C(=O)NCNC1=O	inactive
O=c1[nH]cc(F)c(=O)[nH]1	inactive
NS(=O)(=O)c1cc2c(cc1Cl)NCNS2(=O)=O	inactive
Cn1c(=O)c2[nH]cnc2n(C)c1=O	inactive
O=c1c(-c2ccc(O)cc2)coc2cc(O)cc(O)c12	inactive
Cc1cn([C@H]2C[C@H](N=[N+]=[N-])[C@@H](CO)O2)c(=O)[nH]c1=O	inactive
Nc1c2c(nc3ccccc13)CCCC2	inactive
Cc1ccc(-c2cc(C(F)(F)F)nn2-c2ccc(S(N)(=O)=O)cc2)cc1	inactive
COc1ccc2c(c1)c(CC(=O)O)c(C)n2C(=O)c1ccc(Cl)cc1	inactive
COc1ccc2[nH]cc(CCNC(C)=O)c2c1	inactive
Cc1cn([C@H]2C=C[C@@H](CO)O2)c(=O)[nH]c1=O	inactive
Nc1ccn([C@H]2CC[C@@H](CO)O2)c(=O)n1	inactive
CC(C)C(=O)Nc1ccc([N+](=O)[O-])c(C(F)(F)F)c1	inactive
